Data reported in PubChem BioAssay AID488789 (Broad Institute, 2010).
Measured potencies and affinities stand elsewhere. Results filed as inconclusive are left out. The source made the active and inactive calls.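 Rule for the calls: active = samples whose fitted half-maximal inhibition concentration is no more than ten times the top valid dose tested; inconclusive = flat response between -70 and -30, or invalid curve fit; inactive = flat within 30 of zero, potency above limit, or signal rising.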

target: Trypsin (Sus scrofa) (UniProt P00761); assay: porcine trypsin inhibitors, dose response, selectivity assay for Rce1 protease inhibitor project, biochemical, quenched peptide fluorescence, cherry-pick (AID 488789); conditions: quenched peptide cleavage fluorescence; series mostly up to 10 µM;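 note: more negative means stronger trypsin inhibition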
Sequence (P00761 whole entry, looked up): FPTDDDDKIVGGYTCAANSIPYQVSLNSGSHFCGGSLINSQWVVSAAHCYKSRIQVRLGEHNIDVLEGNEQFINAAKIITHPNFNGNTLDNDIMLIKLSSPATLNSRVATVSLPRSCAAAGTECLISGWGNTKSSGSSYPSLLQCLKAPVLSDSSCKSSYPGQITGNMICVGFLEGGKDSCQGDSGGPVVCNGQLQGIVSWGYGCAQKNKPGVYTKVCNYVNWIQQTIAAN

Question: With `O=C(NCC1CC1)c1cc(-c2ccccc2)nn1CC1CC(c2cccc([N+](=O)[O-])c2)=NO1` (stereo unspecified) as the compound, how does the outcome read?
Answer: Its outcome is “inactive”.

Question: How did the outcome turn out when `O=C(Nc1cc(Cl)cc(Cl)c1)c1coc(=O)c(Br)c1` was run?
Answer: Its outcome is “inactive”.

Question: `CCOc1cccc(-c2c(C(=O)N/N=C/c3cccs3)nnn2-c2nonc2N)c1` was tested. Which outcome did it give?
Answer: Its outcome is “inactive”.

Question: Which outcome does the source give for `O=C(c1cc(-c2ccccc2)nc2ccccc12)N1CCN(c2ccccn2)CC1` here?
Answer: The outcome was “inactive”.

Question: With `C#CCNC(=O)C1=C[C@@H](C2CCCCC2)C[C@@H](OCc2ccc(CO)cc2)O1` as the compound, how does the outcome read?
Answer: Its outcome is “inactive”.

Question: With `O=C(c1cn(-c2ccccc2)nc1-c1cccs1)N1CCN(c2ccccn2)CC1` as the compound, how does the outcome read?
Answer: The outcome was “inactive”.

Question: For `O=C(Nc1cc(S(=O)(=O)N2CCOCC2)ccc1N1CCCC1)c1cnccn1`, which outcome is on record?
Answer: Its outcome is “inactive”.

Question: How did the outcome turn out when `CCOc1ccc(N(Cc2ccc(OC)cc2)C(=O)c2ccco2)cc1` was run?
Answer: The outcome was “inactive”.

Question: `O=C1CCN(Cc2ccccc2)CCN1[C@H](CSc1ccccc1)Cc1ccccc1` was tested. Which outcome did it give?
Answer: Its outcome is “inactive”.

Question: For `CCO[C@H]1OC(C(=O)Nc2ccccc2)=C[C@@H](c2csc3ccccc23)[C@@H]1CCCO`, which outcome is on record?
Answer: Its outcome is “inactive”.

Question: For `CC(=O)c1c(O)cc(O)c(C(C)=O)c1O`, which outcome is on record?
Answer: Its outcome is “inactive”.

Question: `CC(C)CC(=O)Nc1ccc2oc(-c3cccnc3)nc2c1` was tested. Which outcome did it give?
Answer: The outcome was “inactive”.

Question: How did the outcome turn out when `O=C(C1=C[C@@H](C2CC2)C[C@@H](OCc2ccc(CO)cc2)O1)N1CCN(Cc2ccccc2)CC1` was run?
Answer: The outcome was “inactive”.

Question: How did the outcome turn out when `COc1ccc(OC)c(NC(=O)c2cc3oc4ccccc4c3cc2O)c1` was run?
Answer: Its outcome is “inactive”.

Question: Which outcome does the source give for `CC(=O)NC(Cc1c[nH]c2ccccc12)C(=O)O` (stereo unspecified) here?
Answer: The outcome was “inactive”.

Question: `O=C(O)CCC(=O)c1ccc(-c2ccccc2)cc1` was tested. Which outcome did it give?
Answer: The outcome was “inactive”.

Question: How did the outcome turn out when `COc1ccc(NS(=O)(=O)c2c(C)cc(C)cc2C)cc1` was run?
Answer: The outcome was “inactive”.

Question: Which outcome does the source give for `CC(=O)c1c(C)oc2ccc(NS(=O)(=O)c3ccc(C(=O)O)cc3)cc12` here?
Answer: The outcome was “inactive”.

Question: `O=C(Nc1sc2c(c1C(=O)c1ccc(Cl)cc1)CCCC2)c1cccnc1` was tested. Which outcome did it give?
Answer: Its outcome is “inactive”.

Question: `O=C(/C=C/c1cn(-c2ccccc2)nc1-c1cccs1)NCCN1CCOCC1` was tested. Which outcome did it give?
Answer: The outcome was “inactive”.

Question: `O=C(COC(=O)c1ccccc1Cc1ccccc1)NC1CCS(=O)(=O)C1` (stereo unspecified) was tested. Which outcome did it give?
Answer: Its outcome is “inactive”.
